Laboratory results reported in PubChem BioAssay (Tox21).
Results filed as inconclusive are left out. A call without a number means that no potency is given here. Unmarked numbers belong to inactive results. Activity calls are given as the source filed them. Calls follow the shape of the full dose curve.

Target: Beta-2 adrenergic receptor (Homo sapiens) (UniProt P07550)
Test: Adrenergic beta2 receptor (ADRB2) small molecule agonists, cell-based qHTS assay (AID 1963593);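 also: CHO cells stably overexpressing human ADRB2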
Settings: CHO-ADRB2 cells, cAMP HTRF, 30 min; series mostly up to 42.5 µM
Outline: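 CHO cells stably over-expressing ADRB2 were plated overnight at 37C, then dosed with compounds plus a stimulation mix containing 100uM IBMX and 25uM Ro-20-1724 for 0.5hr at room temperature. cAMP was measured by HTRF competition, 1hr.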

Sequence of Beta-2 adrenergic receptor (Homo sapiens) (P07550 whole entry, looked up): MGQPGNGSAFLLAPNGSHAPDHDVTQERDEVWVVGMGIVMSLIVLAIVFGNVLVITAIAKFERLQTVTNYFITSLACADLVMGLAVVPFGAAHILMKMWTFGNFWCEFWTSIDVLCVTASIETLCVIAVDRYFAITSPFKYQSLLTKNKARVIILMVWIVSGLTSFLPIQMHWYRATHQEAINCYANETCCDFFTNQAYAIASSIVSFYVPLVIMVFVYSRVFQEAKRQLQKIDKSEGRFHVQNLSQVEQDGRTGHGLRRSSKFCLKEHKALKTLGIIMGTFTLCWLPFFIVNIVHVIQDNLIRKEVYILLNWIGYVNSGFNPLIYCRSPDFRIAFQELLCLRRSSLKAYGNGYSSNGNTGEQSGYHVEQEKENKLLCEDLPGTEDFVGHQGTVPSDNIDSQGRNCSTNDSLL

Row | Compound | Potency | activation
1 | CCCCC(CC)COC(=O)CC#N (stereo not drawn) | inactive | 
2 | CCCCNS(=O)(=O)c1ccc(C)cc1 | inactive | 
3 | CC(=O)N(CC(O)CN(C(C)=O)c1c(I)c(C(=O)NCC(O)CO)c(I)c(C(=O)NCC(O)CO)c1I)c1c(I)c(C(=O)NCC(O)CO)c(I)c(C(=O)NCC(O)CO)c1I (stereo not drawn) | inactive | 
4 | CCCCCCCCCCCCCc1ccccc1 | inactive | 
5 | CC(=O)[C@H]1CC[C@H]2[C@@H]3C=CC4=CC(=O)CC[C@@]4(C)[C@@H]3CC[C@]12C | inactive | 
6 | C[C@@H]1CC[C@@]2(OC1)O[C@H]1C[C@H]3[C@@H]4CC[C@H]5C[C@@H](O)CC[C@]5(C)[C@H]4CC(=O)[C@]3(C)[C@H]1[C@@H]2C |  | 3.94% [at 8.39 µM]
7 | C[N+]12CCC(CC1)C(OC(=O)C(O)(c1ccccc1)c1ccccc1)C2 (stereo not drawn) | inactive | 
8 | NC(N)=NC(=O)Cc1c(Cl)cccc1Cl | inactive | 
9 | Cc1cc(OI)c(C(C)C)cc1-c1cc(C(C)C)c(OI)cc1C | inactive | 
10 | OCC(O)[C@@H](O)[C@H](O)[C@H](O)CO[C@H]1O[C@H](CO)[C@@H](O)[C@H](O)[C@H]1O (stereo partly drawn) | inactive | 
11 | COc1cc2c3cc1Oc1cc(ccc1O)C[C@@H]1c4c(cc(OC)c(O)c4Oc4ccc(cc4)C[C@@H]3N(C)CC2)CC[N+]1(C)C | inactive | 
12 | Cc1cc(C)c(NC(=O)CN(CC(=O)O)CC(=O)O)c(C)c1Br | inactive | 
13 | C=CC(=O)OCC[N+](C)(C)C | inactive | 
14 | CN(C)CCOC1=Cc2ccccc2Sc2ccc(Cl)cc21 | inactive | 
15 | COc1ncnc(NS(=O)(=O)c2ccc(N)cc2)c1OC | inactive | 
16 | C[C@@H]1CN(c2c(F)c(N)c3c(=O)c(C(=O)O)cn(C4CC4)c3c2F)C[C@H](C)N1 | inactive | 
17 | Cc1ccsc1/C=C/C1=NCCCN1C | inactive | 

Row | Compound | Potency | activation
18 | CCCCNc1c(C(=O)OCC)c(C)nc2c1cnn2CC | inactive | 
19 | CN(C)c1ccc(C(c2ccccc2)c2ccc(N(C)C)cc2)cc1 | inactive | 
20 | CN(C)CCC[C@@]1(c2ccc(F)cc2)OCc2cc(C#N)ccc21 | inactive | 
21 | CCCCCCCCCCCC(=O)Cl | inactive | 
22 | CC1OC(=O)C(C)OC1=O (stereo not drawn) | inactive | 
23 | O=[N+]([O-])c1cccc(S(=O)(=O)NCCNS(=O)(=O)c2cccc([N+](=O)[O-])c2)c1 | inactive | 
24 | CCCN(CCC)CCc1cccc2c1CC(=O)N2 | inactive | 
25 | CC(=O)c1c(C)cc(C(C)(C)C)cc1C | inactive | 
26 | CCN(CC)CCNC(=O)c1cc(Br)c(N)cc1OC | inactive | 
27 | CC(=O)OCC(=O)[C@@]1(O)CCC2C3CCC4=CC(=O)CC[C@]4(C)C3[C@@H](O)C[C@@]21C (stereo partly drawn) | inactive | 
28 | O=C1c2ccccc2S(=O)(=O)N1CCCCN1CCN(c2ncccn2)CC1 | inactive | 
29 | COc1ccc(/C=C/S(=O)(=O)NC(=O)c2ccc(C)cc2Cl)cc1 | inactive | 
30 | Cc1ccc(OC(=O)c2ccccc2O)cc1 | inactive | 
31 | O=C(Oc1ccccc1)c1ccccc1C(=O)Oc1ccccc1 | inactive | 
32 | CC(=O)CC(=O)OC(C)(C)C | inactive | 
33 | Cc1nc(-c2ccc(Cl)cc2)oc1COC(C)(C)C(=O)O | inactive | 
